Inconclusive results are not listed. Where a call stands in place of a potency, no number is given. Activity calls are given as the source filed them. Calls come from the whole dose curve; as a rule, active = well fitted activation curve with a large enough effect; inconclusive = small, poorly fitted or top-dose-only effect; inactive = no such curve, though single readings can be large or run the other way.

This assay in a line: qHTS Multiplex Assay to Identify Dual Action Probes in a Cell Model of Huntington: Cytoprotection confirmation (ATP). Conditions: PC12 HttQ103 induced, ATP luminescence 40 h; series mostly up to 46.1 µM. The text has this:
NIH Chemical Genomics Center [NCGC]
NIH Molecular Libraries Probe Production centers Network [MLPCN]
Assay Submitter (PI): Wei Zheng
Huntington's disease is a neurodegenerative disorder caused by a trinucleotide repeat expansion in Exon 1 of the Huntingtin gene. The CAG trinucleotide encodes glutamine and polyglutamine expansions cause cell death in selective areas of the brain. Huntington polyglutamine repeats have the tendency to form aggregates which are observable in later stages of the disease. The exact nature of the aggregates, whether toxic, protective, or insignificant, is unclear.
A stable PC12 cell line containing a gene fusion of Exon 1 of the Huntingtin gene linked to GFP under the control of the inducible ecdysone promoter were used as the cell-based model of Huntington Disease for high throughput screening. Exon 1 of the Huntingtin gene contained an expansion of 103 polyglutamines (Q103) which, when expressed, caused cell death and distinct, bright GFP aggregates. The amount of cell death and the size and intensity of GFP aggregates increased over time and induction level. The cell death were quantified with a measurement of ATP content in the cells. A maximal 40-50% of cell death was observed when the Huntington gene was induced in this cell line.
We optimized this assay in a homogeneous 1536 well format. A quantitative high throughput screen (qHTS) was conducted on the PC12 cells which were induced to express the toxic fusion construct. Small molecules which prevented cell death were identified by using a luminescent ATP quantification method (Perkin Elmer's ATPlite).
PC12 cells stably containing a construct with an ecdysone inducible promoter expressing GFP fused to the exon 1 of HTTQ103 (Huntington protein which containing a 103 ployglutamine expansion) were used.
NCGC Assay Protocol Summary:
Sequence, Parameter, Description
1, Reagent, 5 uL 1500 cells/well 1536 TC treated White clear bottom plate
2, Compound, 23 nL Tebufenozide inducer (100 nM final) to all columns
3, Compound, 23 nL 40 uM to 0.5 nM Libraries
5, Reagent, 5 ul ATPLite cell death assay reagent
6, Detector, 4 sec integration with a Viewlux Luminescent
Media consisted of phenol red free DMEM + 5% equine serum (Hyclone # SH30072.03 ), 5% supplemented Bovine Calf Serum (Hyclone # SH30074.03 ), 1x pen/strep, no G418
In general terms: Quantitative high-throughput screening tests each substance at several concentrations.
With `Cn1nnnc1Sc1ncnc2scc(-c3cccs3)c12`, the Potency was 10 µM (active).
On to `Cn1nnnc1Sc1ncnc2scc(-c3ccc(C#N)cc3)c12`, for which the Potency is 10 µM (active).
For `C[C@@H]1CNCCN1S(=O)(=O)c1cccc2cnccc12`, the Potency entry was “inactive”.
With `O=C(Nc1ccc(Cl)cc1C(F)(F)F)C(Sc1cccc[n+]1[O-])c1ccccc1` (stereo not given), the Potency result was “inactive”.
As for `O=C(NCN1C(=O)C2C3C=CC(C3)C2C1=O)Nc1ccccn1` (stereo not given), the Potency result is “inactive”.
The value for `CCCn1nc([N+](=O)[O-])c(C(C#N)c2nc3ccccc3s2)c(Cl)c1=O` (stereo not given) was “inactive”; that for `CCc1nc(SCC(=O)N2CCCC2)c2ccccc2n1` was “inactive”; that for `COc1cccc(C(=O)Nc2ccc(F)c(F)c2F)c1` was “inactive”.
For the compound `COc1ccc2cc3cc(C(=O)NCc4ccco4)oc3nc2c1`, the Potency result was “inactive”.
Consider `COc1ccc(-c2csc3ncnc(Sc4nnnn4C)c23)cc1`, for which the Potency is 25.1 µM (active).
On to `CC(=O)c1ccccc1-c1csc2ncnc(Sc3nnnn3C)c12`, for which the Potency is 31.6 µM (active).
With `CC(C(=O)O)c1ccc(N2Cc3ccccc3C2=O)cc1` (stereo not given), the Potency result is “inactive”.
Regarding `Cn1nnnc1Sc1ncnc2scc(-c3ccc(S(C)(=O)=O)cc3)c12`, the Potency is 17.8 µM (active).
In the case of `Cc1nnc2n1N=CC=C(c1ccccc1)S2`, the Potency result is “inactive”.
Regarding `O=C(O)/C=C/C(O)c1ccc(Cl)cc1` (stereo not given), the Potency result is “inactive”.
For `O=C(Nc1ccccc1)C1=C(O)CC(c2ccco2)CC1=Nc1ccccc1` (stereo not given) the value was “inactive”.
Consider `O=C(O)c1cc(=O)c2ccc(Cl)cc2[nH]1`, for which the Potency result is “inactive”.
With `COc1ccc(C2=Nc3cc(C)ccc3OC2)cc1`, the Potency result is “inactive”.
With `Cn1nnnc1Sc1ncnc2scc(-c3ccc4ccccc4c3)c12`, the Potency is 12.6 µM (active).
In the case of `N#CCCn1c(Cl)nc2ccccc21`, the Potency entry is “inactive”.
For `O=c1c2ccccc2nnn1CSc1ncnc2ccccc12` the value was “inactive”.
In the case of `O=C(N/N=C/c1ccc(O)c(O)c1)c1ccc(CSc2cccc3cccnc23)cc1`, the Potency result was “inactive”.
With `O=C(Nc1cccnc1)Nc1ccccc1Cl`, the Potency result is “inactive”.
Regarding `COc1ccc(C(=O)C(CN2CCOCC2)c2ccccc2)cc1` (stereo not given), the Potency entry was “inactive”.
Take `Cn1nnnc1Sc1ncnc2scc(-c3cccc(Br)c3)c12`: the Potency entry is “inactive”.
`CCOC(=O)c1sc2nc(N3CCOCC3)c3c(c2c1N)CC(C)(C)N(C)C3`: the Potency entry was “inactive”.
With `O=Nc1c(-c2c(O)[nH]c3ccccc23)[nH]c2ccccc12`, the Potency entry is “inactive”.
As for `CCN(CC)CCNc1ccc(CO)c2sc3ccccc3c(=O)c12`, the Potency result is “inactive”.
As for `COc1c(F)c(F)c(C(=O)Nc2ccc3oc(-c4ccncc4)nc3c2)c(F)c1F`, the Potency entry is “inactive”.
On to `O=c1oc2cc(O)ccc2s1`, for which the Potency result is “inactive”.
For `C=CCC(=O)OCCCCCCOc1ccc(C(=O)O)cc1` the value was “inactive”; for `Cc1csc(N/N=C/c2ccc(O)c([N+](=O)[O-])c2)n1`, “inactive”.
The value for `C=C1CCC2[C@](C)(CO)[C@H](O)CC[C@@]2(C)[C@@H]1C/C=C1/C(=O)OC[C@H]1O` (stereo not given in full) was “inactive”; that for `CN(C)c1ccc(-c2n(C)c3ccccc3[n+]2C)cc1` was “inactive”.
In the case of `Cc1cccc(-c2csc3ncnc(Sc4nnnn4C)c23)c1`, the Potency is 31.6 µM (active).
For `Cc1ccc(-c2csc3ncnc(Sc4nnnn4C)c23)cc1` the value was 35.5 µM (active); for `CCc1nc(SCC(=O)Nc2nc3c(s2)CCCC3)c2ccccc2n1`, “inactive”.
For `CC(C)(C)n1nnnc1C(c1ccc2ncccc2c1)N1CCSCC1` (stereo not given) the value was “inactive”.
Turning to `O=C(c1ccccc1)c1ccc2n1CCC2C(=O)O` (stereo not given), the Potency entry was “inactive”.
On to `CC(=O)Nc1ccc(S(=O)(=O)N2CCSC2c2ccccc2)cc1` (stereo not given), for which the Potency result is “inactive”.

(Values after PubChem BioAssay AID2673 (National Center for Advancing Translational Sciences (NCATS), 2010).)
